From the antibiotic and cytotoxicity screens of Wong et al. (2023) come the findings set out here.

Out of some 39,000 compounds screened, about 3,300 (8.5%) were called active. What follows is part of a selection rich in actives, with near analogues and random picks from the rest.

This experiment concerns HepG2. Kind of experiment: cytotoxicity call (relative viability < 0.9). As to conditions: 10 µM.
As for `CCCC#Cc1ccc2c(c1)O[C@@H](CN(C)S(=O)(=O)c1cccc(F)c1)[C@H](C)CN([C@@H](C)CO)S2(=O)=O`, the cytotoxicity call was “inactive”.
The same measure for `C[C@@H]1CN([C@@H](C)CO)S(=O)(=O)c2ccc(C#Cc3ccccc3F)cc2O[C@@H]1CN(C)C(=O)c1ccc2c(c1)OCO2`: “active”; for `CCS(=O)(=O)N1CCO[C@]2(COCCN(c3cncnc3)C2)C1`: “inactive”.
The same measure for `CC(C)=CCc1c2c(c3occ(-c4ccc(O)cc4)c(=O)c3c1O)C=CC(C)(C)O2`: “inactive”; for `CN1C(=O)c2cc(NC(=O)c3ccc(F)cc3)ccc2OC[C@@H]2O[C@@H](CC(=O)N3CCOCC3)CC[C@H]21`: “active”; for `C[C@H](CO)N1C[C@H](C)[C@@H](CN(C)Cc2ccc(Oc3ccccc3)cc2)Oc2ccc(NC(=O)C3CCCCC3)cc2CC1=O`: “inactive”.
The same measure for `C[C@H]1CN([C@@H](C)CO)C(=O)c2cccc(NC(=O)Nc3ccc(F)cc3)c2O[C@@H]1CN(C)Cc1ccc(C(F)(F)F)cc1`: “inactive”.
As for `O=C(C[C@@H]1CC[C@@H]2[C@H](COC[C@H](O)CN2Cc2cc(F)ccc2F)O1)N[C@@H]1CCN(Cc2ccccc2)C1`, the cytotoxicity call was “inactive”.
With `C[C@@H]1CN([C@H](C)CO)C(=O)Cc2cc(NC(=O)Nc3ccc(F)cc3)ccc2O[C@@H]1CN(C)S(=O)(=O)c1cn(C)cn1` the entry was “inactive”; with `NC(Cc1cc(I)c(Oc2cc(I)c(O)c(I)c2)c(I)c1)C(=O)[O-].[Na+]` (stereo unspecified), “inactive”; with `COc1ccc2c3c([nH]c2c1)[C@@H](CO)N(C[C@]13CCN(CC1)CC1CCCC1)C(=O)Nc1cccc(c1)F`, “active”.
The same measure for `C[C@H]1CN([C@@H](C)CO)C(=O)c2cc(C3=CCCCC3)cnc2O[C@@H]1CN(C)C(=O)CN1CCOCC1`: “inactive”.
With `Cc1noc(C)c1NC(=O)Nc1ccc2c(c1)C(=O)N([C@H](C)CO)C[C@H](C)[C@H](CN(C)S(=O)(=O)c1ccc(F)cc1)OCCCC[C@H](C)O2` the entry was “inactive”; with `C[C@@H]1CN([C@@H](C)CO)S(=O)(=O)c2ccc(-c3ccncc3)cc2O[C@@H]1CN(C)C(=O)c1cccc(F)c1`, “inactive”; with `COCC#Cc1cnc2c(c1)C(=O)N([C@H](C)CO)C[C@H](C)[C@H](CN(C)C(=O)CN1CCOCC1)O2`, “inactive”.
Take `C[C@@H]1CCCCO[C@H](CN(C)CC2CC2)[C@H](C)CN([C@@H](C)CO)C(=O)c2cc(NC(=O)Nc3ccccc3)ccc2O1`: the cytotoxicity call was “inactive”.
Consider `CS(=O)(=O)NC[C@@]12COC[C@H]1CN(C(=O)c1cnccn1)C2`, for which the cytotoxicity call was “inactive”.
The same measure for `O=C(CCCCCCC(=O)Nc1ccccc1O)N/N=C/[C@H](O)[C@@H](O)[C@H](O[C@@H]1O[C@H](CO)[C@H](O)[C@H](O)[C@H]1O)[C@H](O)CO`: “inactive”.
In the case of `CN(C)CCCNC(=O)C[C@@H]1CC[C@@H]2[C@H](COC[C@@H](O)CN2S(=O)(=O)c2ccc(Cl)cc2)O1`, the cytotoxicity call was “inactive”.
Consider `Cc1noc(C)c1NC(=O)Nc1ccc2c(c1)C(=O)N([C@@H](C)CO)C[C@@H](C)[C@H](CN(C)Cc1ccc(Cl)c(Cl)c1)OCCCC[C@H](C)O2`, for which the cytotoxicity call was “inactive”.
In the case of `C[C@H](CO)N1C[C@H](C)[C@@H](CN(C)Cc2ccc(C(=O)Nc3ccccc3N)cc2)Oc2ccc(NC(=O)Nc3ccccc3)cc2CC1=O`, the cytotoxicity call was “inactive”.
As for `COc1ccc(S(=O)(=O)Nc2ccc3c(c2)C(=O)N([C@H](C)CO)C[C@H](C)[C@H](CN(C)Cc2ccc(Cl)c(Cl)c2)O3)cc1`, the cytotoxicity call is “inactive”.
On to `CN(C)c1ccc(O)c2c1C[C@H]1C[C@H]3[C@H](N(C)C)C(=O)C(C(N)=O)=C(O)[C@@]3(O)C(=O)[C@H]1C2=O`, for which the cytotoxicity call is “inactive”.
The same measure for `C[C@H]1CC[C@@H]2C(C(=O)O[C@H]3[C@H]4O[C@@]4(C)[C@H]4[C@@H](O[C@H]5O[C@@H](CO)[C@@H](O)[C@@H](O)[C@@H]5O)OC=C[C@@]34O)=CO[C@H](O[C@H]3O[C@@H](CO)[C@@H](O)[C@@H](O)[C@@H]3O)[C@@H]21`: “inactive”; for `COc1ccc(S(=O)(=O)Nc2ccc3c(c2)C(=O)N([C@@H](C)CO)C[C@@H](C)[C@@H](CN(C)Cc2ccc(Cl)c(Cl)c2)O3)cc1`: “active”; for `CC(=O)N1CCN(CC(=O)NS(=O)(=O)c2ccccc2)CC1`: “inactive”.
With `C[C@@H]1CCCCO[C@@H](CN(C)Cc2ccc(C(F)(F)F)cc2)[C@H](C)CN([C@H](C)CO)C(=O)c2cc(NC(=O)C3CCCCC3)ccc2O1` the entry was “inactive”.
The same measure for `Cc1ccc(S(=O)(=O)Nc2ccc3c(c2)C(=O)N([C@H](C)CO)C[C@@H](C)[C@@H](CN(C)Cc2ccc(-c4ccccc4)cc2)O3)cc1`: “active”; for `O=C(Nc1ccc(Oc2ccc(Cl)cc2)c(Cl)c1)c1cc(I)cc(I)c1O`: “active”.
In the case of `COc1ccc(S(=O)(=O)Nc2cccc3c2O[C@H](CN(C)C(=O)Nc2cccc4ccccc24)[C@H](C)CN([C@@H](C)CO)C3=O)cc1`, the cytotoxicity call was “inactive”.
With `COC1CC(OC2C(C)=CCC3CC(CC4(CCC(C)C(C5CCCCC5)O4)O3)OC(=O)C3C=C(C)C(=NO)C4OCC(=CC=CC2C)C34O)OC(C)C1O` (stereo unspecified) the entry was “active”.
With `C[C@@H]1O[C@@H](O[C@H]2[C@H](O[C@H]3[C@H](O)[C@@H](C(=O)O)O[C@@H](O[C@H]4CC[C@]5(C)[C@H]6CC[C@]78OC[C@@]9(CCC(C)(C)C[C@@H]97)[C@H](O)C[C@@]8(C)[C@]6(C)CC[C@H]5C4(C)C)[C@@H]3OC3O[C@H](CO)[C@@H](O)[C@H](O)[C@H]3O)O[C@H](CO)[C@H](O)[C@@H]2O)[C@H](O)[C@H](O)[C@H]1O` (stereo partly specified) the entry was “active”; with `CN(C)C(=O)C[C@H]1CC[C@H](NC(=O)C2CCOCC2)[C@H](CO)O1`, “inactive”; with `C[C@H](CO)N1C[C@H](C)[C@@H](CN(C)C(=O)Nc2ccccc2)Oc2ccc(NS(=O)(=O)c3cn(C)cn3)cc2C1=O`, “inactive”.
With `C[C@H](CO)N1C[C@H](C)[C@H](CN(C)Cc2ccncc2)Oc2ccc(NS(=O)(=O)c3ccccc3)cc2C1=O` the entry was “inactive”.
For the compound `Cc1ccc(S(=O)(=O)Nc2ccc3c(c2)C(=O)N([C@H](C)CO)C[C@H](C)[C@H](CN(C)Cc2ccc(C(F)(F)F)cc2)O3)cc1`, the cytotoxicity call was “active”.
With `C[C@@H]1CN([C@@H](C)CO)C(=O)c2cc(NC(=O)Nc3cccc4ccccc34)ccc2O[C@@H](C)CCCCO[C@H]1CN(C)Cc1ccccc1` the entry was “active”.
The same measure for `C[C@@H]1CCCCO[C@@H](CN(C)Cc2ccc(Cl)c(Cl)c2)[C@H](C)CN([C@H](C)CO)C(=O)c2cc(NC(=O)Nc3ccc(F)cc3)ccc2O1`: “inactive”; for `COc1cccc(NC(=O)N(C)C[C@@H]2Oc3cc(C#CC4(O)CCCC4)ccc3S(=O)(=O)N([C@H](C)CO)C[C@@H]2C)c1`: “inactive”.
As to `C[C@H](CO)N1C[C@H](C)[C@H](CN(C)C(=O)Nc2ccccc2)OCCCC[C@H](C)Oc2ccc(NS(=O)(=O)c3cccs3)cc2C1=O`, the cytotoxicity call was “inactive”.
The same measure for `CNC[C@H]1Oc2cc(C#CC(C)(C)O)ccc2S(=O)(=O)N([C@H](C)CO)C[C@@H]1C`: “inactive”; for `O=C(O)CNS(=O)(=O)c1ccccc1F`: “inactive”.
The same measure for `COc1ccc2c3c([nH]c2c1)[C@@H](CO)N(Cc1ccc(cc1)Cl)C[C@]13CCN(CC1)Cc1nccs1`: “inactive”; for `CN(C)Cc1cn(CC[C@H]2CC[C@@H](NS(=O)(=O)c3ccccc3)[C@H](CO)O2)nn1`: “inactive”.
Regarding `COc1ccc(NC(=O)Nc2ccc3c(c2)[C@H]2C[C@H](CC(=O)N4CCN(C)CC4)O[C@@H](CO)[C@H]2O3)cc1`, the cytotoxicity call was “inactive”.
With `NCCc1nc(-c2ccccc2)cs1` the entry was “inactive”; with `C[C@H]1CN([C@@H](C)CO)C(=O)c2cc(NS(=O)(=O)c3cn(C)cn3)ccc2O[C@H]1CN(C)CC1CC1`, “inactive”.
With `O=C(c1ccccc1O)N1CCOCC1` the entry was “inactive”; with `Cc1cccnc1[C@H](c1ccc(F)cc1)N(C)C(=O)C1CCN(CCOc2ccc(Cl)cc2Cl)CC1`, “inactive”; with `CN1CCN(C(=O)C[C@H]2CC[C@H]3[C@@H](COc4ccc(NC(=O)c5cccs5)cc4C(=O)N3C)O2)CC1`, “inactive”.
The same measure for `CC(C)NC(=O)Nc1cccc2c1O[C@H](CN(C)Cc1ccc3c(c1)OCO3)[C@@H](C)CN([C@@H](C)CO)C2=O`: “inactive”; for `COc1ccc(CN(C)C[C@H]2OCCCC[C@@H](C)Oc3ccc(NC(=O)Nc4ccc5c(c4)OCO5)cc3C(=O)N([C@H](C)CO)C[C@@H]2C)cc1`: “inactive”; for `C[C@H]1CN([C@@H](C)CO)C(=O)c2cc(NS(=O)(=O)c3cn(C)cn3)ccc2O[C@@H]1CN(C)S(C)(=O)=O`: “inactive”.
On to `C[C@@H](O[C@H]1OCCN(Cc2n[nH]nc2CN(C)C)[C@H]1c1ccc(F)cc1)c1cc(C(F)(F)F)cc(C(F)(F)F)c1`, for which the cytotoxicity call is “active”.
With `COC(=O)c1cn(CC(N)=O)c2ccccc12` the entry was “inactive”; with `COc1ccc(NC(=O)N2C[C@H](O)COC[C@@H]3O[C@@H](CC(=O)NCc4ccccc4OC)CC[C@H]32)cc1`, “inactive”.
As to `CCCCCCCCCCCCCCCCCCCCCCO`, the cytotoxicity call is “active”.
Regarding `C[N+](C)(CCOc1ccccc1)Cc1ccccc1.O=C(O)c1cc2ccccc2c(Br)c1O`, the cytotoxicity call is “inactive”.
The same measure for `O=C(/C=C/c1cccc(-c2cn(CC(=O)N3CCC4(CC3)C(=O)NCN4c3ccccc3)nn2)c1)NO`: “inactive”; for `COc1ccc(CN(C)C[C@H]2OCCCC[C@@H](C)Oc3ccc(NC(=O)Nc4cccc5ccccc45)cc3C(=O)N([C@@H](C)CO)C[C@@H]2C)cc1`: “inactive”.
The same measure for `C[C@@H]1CCCCO[C@H](CN(C)S(=O)(=O)c2ccc(F)cc2)[C@@H](C)CN([C@H](C)CO)C(=O)c2cc(NS(=O)(=O)c3ccc(Cl)cc3)ccc2O1`: “inactive”; for `COc1ccc(S(=O)(=O)Nc2ccc3c(c2)C(=O)N([C@@H](C)CO)C[C@@H](C)[C@@H](CN(C)S(=O)(=O)c2ccccc2)O3)cc1`: “inactive”.
With `C[C@@H]1CN([C@H](C)CO)C(=O)c2cc(NS(=O)(=O)c3cccs3)ccc2O[C@H]1CN(C)S(=O)(=O)c1cccs1` the entry was “active”.
As to `COc1ccc(NC(=O)N(C)C[C@@H]2Oc3ccc(NS(=O)(=O)c4c(C)noc4C)cc3C(=O)N([C@@H](C)CO)C[C@H]2C)cc1`, the cytotoxicity call was “inactive”.
With `CC(C)(C)NC(=O)[C@@H]1CN(Cc2cccnc2)CCN1C[C@@H](O)C[C@@H](Cc1ccccc1)C(=O)N[C@H]1c2ccccc2C[C@H]1O` the entry was “inactive”; with `CC(C)Cc1ccc([C@@H](C)C(=O)Nc2ccc(Cl)cc2)cc1`, “active”.
